PAX8 reporter: inhibitors of PAX8 transcriptional activity in RMG-I cells; actives 1.2% (n = 360,000); inhibition, % at 12.6 µM; RMG-I TPO-luciferase reporter, SteadyGlo, 24 h;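 active = mean replicate inhibition at least 60% with every replicate also reaching 60%; inconclusive = only one of the two criteria is met; inactive = mean below 60% and not all replicates reaching 60%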;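 note: luciferase light reporting Pax8 driven TPO promoter activity; plate controls were median of neutral control wells for no effect and mitoxantrone controls for full effect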
aSyn UTR inh: MLPCN primary screen, SNCA 5' untranslated region; alpha-synuclein 5'UTR reporter, inhibitor activity; inhibition, % (tested at 7.5 µM); actives 0.82% (n = 300,000); AID 1813; in the data active = inhibition above about 60%; inconclusive = no clear call, values can overlap the other calls;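 note: H4 neuroglioblastoma cells stably carrying SNCA 5'UTR luciferase fusion; 0% = DMSO wells and 100% = positive control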
TRPM1 prom inh: inhibitors of MITF-driven TRPM1 promoter in melanoma cells. actives 0.83% (n = 330,000). inhibition, % at 12.5 µM. SK-MEL-5 TRPM1 promoter luciferase, 24 h;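 active = mean inhibition across replicates of 60% or more, whatever share of single replicates reaches that level; inconclusive = some that reach 60%, reason not given; inactive = mean inhibition across replicates below 60%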
Shn3 3UTR inh: inhibitors of Schnurri-3 3'UTR reporter in osteoblasts; Clone20 osteoblast Shn3 3'UTR firefly luciferase, 24 h; inhibition, % at 12.5 µM; actives 0.52% (n = 360,000); AID 588674;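 active = mean inhibition of at least 75% with every replicate also reaching 75%; inconclusive = mean inhibition at least 75% but some replicate below; inactive = mean inhibition below 75%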;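 note: 0% = median of neutral control wells and 100% = pilot-screen positive control compound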
EBV LMP1 NFkB: inhibitors of Epstein-Barr LMP1-induced NF-kappaB reporter; inhibition, % at 12.5 µM; actives 0.69% (n = 350,000); LMP1-induced NF-kappaB luciferase reporter cells, luminescence; in the data active = inhibition above about 41%; inconclusive = no clear call, values can overlap the other calls;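 note: 0% = neutral control wells and 100% = reference inhibitor control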
* marks the source's active call; other numbers are inactive results; ? = inconclusive; / = no result given. The list is not random: actives were taken first. Their share in the collection is about 2.1%.

SMILES	PAX8 reporter	aSyn UTR inh	TRPM1 prom inh	Shn3 3UTR inh	EBV LMP1 NFkB
Cc1ccc(NC(=S)N=Nc2c(O)n(C)c3ccc(S(=O)(=O)N4CCOCC4)cc23)cc1	19.2	75.5*	20.4	82.0	?
CC(=O)O/N=C/c1c(N2CCOCC2)n(C)c2ccccc12	8.1	53.0	13.9	26.5	14.5
CCCNC(=O)N1CC2(CN(C(=O)C3CC3)C2)c2c([nH]c3cc(OC)ccc23)[C@H]1CO	-1.4	/	/	/	/
Cc1cccc(S(=O)(=O)N2CCCCN3[C@H](CO)[C@H](c4ccc(C#C[C@H](C)O)cc4)[C@H]3C2)c1	86.1*	/	/	/	/
c1ccc(C[C@H]2CN=C(Nc3ccccc3)N2CC2CCC2)cc1	-7.1	/	-13.3	20.1	-0.8
COc1ccc(CN(C)C[C@H]2OCCCC[C@@H](C)Oc3ccc(NC(=O)NC(C)C)cc3C(=O)N([C@H](C)CO)C[C@H]2C)cc1	-26.6	/	/	/	/
Cc1cc(=O)c2cc(NC(=O)c3ccccc3Cl)ccc2[nH]1	-28.0	8.3	4.0	-10.9	2.5
Cc1cccc(C(=O)c2c[nH]cc2-c2ccccc2)c1	-18.7	0.1	2.6	-13.9	-2.5
O=C(/C=C/c1ccc(O)c(O)c1)NC(=O)c1ccccc1O	/	-145.4	/	-7.7	-8.1
O=S(=O)(c1ccc(F)cc1)N1C[C@@H]2[C@H](c3ccccc31)[C@@H](CO)N2Cc1ccc2c(c1)OCO2	19.5	/	/	/	/
C[C@H]1CCCCO[C@H](CN(C)Cc2ccncc2)[C@@H](C)CN([C@@H](C)CO)C(=O)c2cc(NC(=O)Nc3ccc(C(F)(F)F)cc3)ccc2O1	58.0	/	/	/	/
O=C(Nc1nc(-c2ccccn2)cs1)c1ccc([N+](=O)[O-])o1	79.8*	-32.3	61.5*	87.7*	1.1
O=C(N/N=C\c1cc(Br)ccc1O)c1ccc(S(=O)(=O)N2CCCCC2)cc1	10.9	109.7*	74.3*	91.2*	15.5
C=CC[C@@]12N=C(c3ccc(OCCCO)cc3)O[C@@H]1c1ccccc1CN(CCS(=O)(=O)c1ccccc1)C2=O	76.7*	/	/	/	/
CNC(=O)CCn1nc(-c2ccc(Cl)cc2)c2ccccc2c1=O	/	26.4	3.6	8.4	0.3
Cc1cc(N2CCN(C)CC2)ccc1NC(=O)c1c2c(nc3ccccc13)CCN(Cc1ccccc1)C2	/	91.6*	86.7*	38.5	77.1*
CCCC#Cc1ccc([C@@H]2[C@@H](C#N)N(C(=O)C3CCCC3)[C@H]2CO)cc1	0.6	/	/	/	/
O=C(O)c1cccc(N/N=C/c2cccs2)c1	99.6*	95.8*	76.9*	66.3	56.7*
CCCC(=O)C1=C(O)C(C(=O)OC)C(C)(C)CC1=Nc1ccc(C)cc1 (configuration not stated)	0.1	36.1	2.1	7.9	2.7
Cc1cccc2sc(NNC(=O)c3ccc(S(=O)(=O)N4CC(C)CC(C)C4)cc3)nc12 (configuration not stated)	/	81.5*	77.7*	?	37.6
Clc1ccc(-n2ncc3c(N4CCCCCC4)ncnc32)cc1	-6.9	77.9*	71.0*	65.8	40.5*
Cc1ccc(OCC(=O)N/N=C\c2ccc(-c3cccc(C(=O)O)c3)o2)c(C)c1	-86.8	-31.1	-12.8	-32.9	-6.5
Cc1ccccc1CS(=O)(=O)c1nnc([C@H](CC(C)C)NC(=O)OC(C)(C)C)o1	/	7.7	83.6*	?	4.0
Cc1ccc(S(=O)(=O)Nc2ccc3c(c2)C(=O)N([C@H](C)CO)C[C@@H](C)[C@@H](CN(C)Cc2ccc(C(F)(F)F)cc2)OCCCC[C@H](C)O3)cc1	95.7*	/	/	/	/
CCOC(=O)c1c(C)oc2c1C(=O)c1ccccc1C2=O	-41.2	-133.7	96.7*	20.1	3.5
SMILES	PAX8 reporter	aSyn UTR inh	TRPM1 prom inh	Shn3 3UTR inh	EBV LMP1 NFkB
CC[C@@H](C)[C@H](NC(=O)OC(C)(C)C)c1nnc(S(=O)(=O)Cc2cc(C)ccc2C)o1	/	12.2	54.4	?	4.0
O=C(NC1=NCCS1)c1ccc(OCC2CCCO2)cc1 (configuration not stated)	-48.4	-77.0	-25.1	-40.8	6.5
Cc1ccc(S(=O)(=O)Nc2ccc3c(c2)C(=O)N([C@H](C)CO)C[C@@H](C)[C@@H](CN(C)S(=O)(=O)c2ccc(Cl)cc2)OCCCC[C@@H](C)O3)cc1	48.8	/	/	/	/
CCN(CC)S(=O)(=O)c1ccc2oc(SCC(=O)Nc3cc(C)on3)nc2c1	2.2	20.3	24.5	48.9	12.8
COc1cc(C(=O)NC2CCN(C)CC2)ccc1Nc1ncc2c(n1)N(C1CCCCC1)CCC(=O)N2C	-212.4	/	?	51.6	7.3
CC(C)C(=O)Nc1ccc(C(=O)N/N=C/c2cc(Br)cc(Br)c2O)cc1	1.9	7.7	17.1	80.6	44.3*
C[C@H]1CCCCO[C@@H](CN(C)Cc2ccc(C(=O)O)cc2)[C@@H](C)CN([C@@H](C)CO)C(=O)c2cc(NC(=O)Cc3ccccc3)ccc2O1	-8.0	/	/	/	/
O=C(Nc1ccc(N2CCOCC2)cc1)Nc1ccc2nc(-c3ccco3)c(-c3ccco3)nc2c1	/	112.2*	-12.5	40.8	-70.5
C=CCNc1nc(Cl)nc(Nc2ccc([N+](=O)[O-])cc2)n1	-2.3	-10.4	1.1	-13.4	-18.6
COc1ccc(/C=C\C(=O)NCc2ccc3c(c2)cc(C)n3C)cc1OC	/	1.1	-2.1	4.7	66.6*
Cc1cc(OC(C)C(=O)NCc2ccncc2)c2c(C)cc(=O)oc2c1 (configuration not stated)	-3.5	6.7	0.1	-18.4	-3.4
O=C(CCCN1C(=O)S/C(=C/c2ccccc2)C1=S)Nc1ccc(C(=O)O)cc1	/	7.8	-9.5	5.5	2.5
OC[C@H]1N[C@@H](CNCC2CCC2)[C@@H]1c1ccc(C2=CCCC2)cc1	-18.8	/	/	/	/
CC(C)(C)Nc1nc(SCC(=O)Nc2ccccc2Cl)nc(N2CCOCC2)n1	12.3	-4.6	14.8	4.5	-6.2
O=C(O)c1cccc(Nc2ccnc(Nc3cccc(C(=O)O)c3)n2)c1	23.9	45.4	33.6	-2.9	57.8*
CCOC(=O)C1=C(COC(=O)c2ccc([N+](=O)[O-])s2)NC(=O)NC1C (configuration not stated)	3.5	/	62.1*	7.8	-5.3
COc1ccc(C(NC(=O)C(C)C)c2ccc3cccnc3c2O)cc1 (configuration not stated)	?	79.2*	76.3*	94.8*	24.1
COc1ccc(S(=O)(=O)N(C)C[C@@H]2OCCCC[C@@H](C)Oc3ccc(NS(=O)(=O)c4ccc(Cl)cc4)cc3C(=O)N([C@@H](C)CO)C[C@H]2C)cc1	66.2*	/	/	/	/
